The source made the active and inactive calls. How the source made its calls: active means hit-call score of the fitted dose curve at least 0.9, where 1 is the maximum; inactive means score below 0.9.

A short description of the assay: ATG_AP_2_CIS: Attagene CIS-FACTORIAL HepG2 Assay for human Activator Protein 2 (AP-2) (AID 2282932). The settings on record: HepG2 AP-2 cis-reporter, Attagene transcription factor profiling; actives raise or lower the signal. On the procedure: ATG_CIS is a cell-based, multiplexed-readout assay that uses HepG2, a human liver cell line, with measurements taken at 24 hours after chemical dosing in a 24-well plate.ATG_AP_2_CIS is one of 52 assay component(s) measured or calculated from the ATG_CIS assay. It is designed to make measurements of mRNA induction, a form of inducible reporter, as detected with fluorescence intensity signals by Reverse transcription polymerase chain reaction (RT-PCR) and Capillary electrophoresis technology.Data from the assay component ATG_AP_2_CIS was analyzed into 1 assay endpoint. This assay endpoint, ATG_AP_2_CIS, was analyzed with bidirectional fitting relative to DMSO as the negative control and baseline of activity. Using a type of inducible reporter, measures of mRNA for gain or loss-of-signal activity can be used to understand the reporter gene at the transcription factor-level as they relate to the gene TFAP2A and TFAP2B and TFAP2D. Furthermore, this assay endpoint can be referred to as a primary readout, because this assay has produced multiple assay endpoints where this one serves a reporter gene function. To generalize the intended target to other relatable targets, this assay endpoint is annotated to the dna binding intended target family, where the subfamily is basic helix-turn-helix leucine zipper.
Human liver HepG2 cells are transiently transfected with multiple reporter transcription units (MRTUs) in 6-well plates using FuGene 6 reagent (Roche; 3 ml FuGene/1 mg DNA). The MRTU constructs are regulated by a cis-regulating element (promoter). […] A major difference between the CIS and TRANS system is that in CIS activities of endogenous TFs are measured, whereas the TRANS assay evaluates changes in activities of exogenous, chimeric NR-Gal4 proteins. […] At the end of 24 hour incubation, total RNA was isolated using TriZol reagent (Invitrogen). The isolated RNA is then reverse-transcribed using oligo(dT) primer and Mo-MLV reverse transcriptase (Invitrogen) with DNAse I (Ambion) treatment for 30 min. The one-tenth of the produced cDNA was amplified by PCR using Taq DNA polymerase (Invitrogen) and two reporter sequence-specific primers. The PCR products were fluorescently labeled by primer extension with 6-arboxyfluorescein (6-FAM) 5'-labeled reporter sequence-specific primer (2 min at 95 C, 20 s at 68 C and 10 min at 72 C) and these products were digested with 5U of HpaI (New England Biolabs) for 2h at 37 C. The fragments were purified using Qiaquick PCR columns (Qiagen), analyzed on an ABI 3130xL genetic analyzer (Applied Biosystems) with peak positions identified by using a set of X-rhodamine (ROX)-labeled MapMarker1000 molecular weight standards (BioVentures). The raw capillary electrophoresis data was processed using Attagraph software (Attagene).
Regarding `CC(=O)c1ccccc1N`, the outcome was inactive. On the same count and under the same terms, the value for `CCOC(=O)C1CC(=O)C(=C(O)C2CC2)C(=O)C1` (stereo not given) was “inactive”. The same measure, in the same setting: next, `C[C@]12CC[C@H]3C(=CCc4cc(O)ccc43)[C@@H]1CCC2=O`: “inactive”; `CC(C)CCCC(C)CCO` (stereo not given): “inactive”.

For the compound `C=CCOC(=O)CC(C)C`, the result was inactive. Same read-out and setting: next, `O=S(=O)(O)CCC(F)(F)C(F)(F)C(F)(F)C(F)(F)F`: “inactive”; `CO[Si](C)(CCC(F)(F)C(F)(F)C(F)(F)C(F)(F)C(F)(F)C(F)(F)F)OC`: “inactive”; `Oc1ccc2c(c1)CCC2`: “inactive”. Same read-out and setting: the value for `CCN(CC)c1ccc(C=O)cc1` was “inactive”. Still for that read-out and setting: the value for `CCOC(=O)CCC(C)=O` was “inactive”; that for `C=CC(=O)OCC(F)(F)C(F)(F)C(F)(F)COC(=O)C=C` was “inactive”; that for `Nc1cccnc1N` was “inactive”. As for `Cc1cccc(C)n1`, the outcome was inactive. Turning to `Cc1ccc([N+](=O)[O-])c(C)c1`, the call was inactive.

For `O=C1c2c(O)ccc(Nc3ccc(CCO)cc3)c2C(=O)c2c([N+](=O)[O-])ccc(O)c21`, the compound was classed as inactive. Still for that read-out and setting: the value for `FC(F)(F)C(F)(F)C(F)(F)C(F)(F)C(F)(F)C(F)(F)CC[Si](Cl)(Cl)Cl` was “inactive”; that for `O=C(O)C(F)(F)C(F)(F)C(F)(F)C(=O)O` was “inactive”; that for `OCCCCl` was “inactive”.

Regarding `CC(C)(C)c1cc(Cc2cc(C(C)(C)C)c(O)c(C(C)(C)C)c2)cc(C(C)(C)C)c1O`, the result was inactive. The same measure, in the same setting: next, `CC(C)(C)C(=O)C1C(=O)c2ccccc2C1=O`: “inactive”; `O=C(O)C(F)(F)C(F)(F)C(F)(F)OC(F)(F)F`: “inactive”. As for `CC(C)(C)c1cc(CCC(=O)OCC(COC(=O)CCc2cc(C(C)(C)C)c(O)c(C(C)(C)C)c2)(COC(=O)CCc2cc(C(C)(C)C)c(O)c(C(C)(C)C)c2)COC(=O)CCc2cc(C(C)(C)C)c(O)c(C(C)(C)C)c2)cc(C(C)(C)C)c1O`, the call was inactive. The same measure, in the same setting: next, `NCC(F)(F)C(F)(F)C(F)(F)C(F)(F)C(F)(F)C(F)(F)C(F)(F)C(F)(F)F`: “inactive”. On the same count and under the same terms, next, `OCC(F)(F)C(F)(F)C(F)(F)C(F)(F)C(F)(F)C(F)(F)CO`: “inactive”; `O=C1c2ccccc2C(=O)c2c(Cl)cccc21`: “inactive”.

In general, AC50 refers to the concentration giving half of the maximal activity seen. Take `CCCCCCCCCc1ccc(OCCO)cc1`: the concentration at half-maximal activity (AC50) was 23.2 µM (active). With `C[Si](C)O[Si](C)C`, the call was inactive. As for `Cc1ccc(S(=O)(=O)C(I)I)cc1`, the AC50 is 13.1 µM (active). Take `O=C(O)CCC(F)(F)C(F)(F)C(F)(F)F`: the outcome was inactive. On the same count and under the same terms, the value for `CC1=CC2C3C=CC(C3)C2C1C` (stereo not given) was “inactive”.

In the case of `CCC(Cc1c(I)cc(I)c(N)c1I)C(=O)O` (stereo not given), the compound was classed as inactive. Same read-out and setting: the value for `CC(C)OC(=O)COc1ccc(Cl)cc1Cl` was “inactive”; that for `O=c1cccc[nH]1` was “inactive”; that for `CC(C)=CCCC(C)O` (stereo not given) was “inactive”. On the same count and under the same terms, next, `CSc1ccc(O)cc1C`: “inactive”. The same measure, in the same setting: the value for `CCc1cccc(C)c1N(C(=O)C(=O)O)C(C)COC` (stereo not given) was “inactive”. In the case of `CCN=C1C=CC(=C(c2ccc(N(CC)CC)cc2)c2ccc(N(CC)CC)cc2)c2ccccc21`, the AC50 is 3.68 µM (active). As for `CC1=CCC(=O)O1`, the call was inactive. The same measure, in the same setting: next, `CC(C)(C)c1cc(CCC(=O)NCCCCCCNC(=O)CCc2cc(C(C)(C)C)c(O)c(C(C)(C)C)c2)cc(C(C)(C)C)c1O`: “inactive”. On the same count and under the same terms, the value for `C#CC(O)CCC` (stereo not given) was “inactive”.

Source of the values: PubChem BioAssay (EPA / NIEHS).
